Experimental data published in PubChem BioAssay AID1159580 (chemical genetic matrix, 2015).
Among all 5,500 compounds or so, about 2,000 (36%) were called active. About 18% were inconclusive and are not listed. No stated cut-off is given here; in the data, active means normalized growth mostly below about 0.91 (no sharp cut-off); inconclusive means no clear call, values can overlap the other calls; inactive means mostly above about 0.92. Some of the results follow.

Experiment: chemical genetic growth profiling, strain panel (AID 1159580);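 further: tested at 20 µM; growth read once vehicle control cultures reached saturation at 30 °C; 1 = growth at the plate median or of vehicle wells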
Conditions: growth OD

Measured: normalized growth

C1CCC(C(CC2CCCCN2)C2CCCCC2)CC1 (centres undefined)
active: S. cerevisiae deletion strains, locus YJR075W, strain HOC1, stronger effect = lower value 0.606 | S. cerevisiae deletion strains, locus YKL190W, strain CNB1, stronger effect = lower value 0.143 | S. cerevisiae deletion strains, locus YKR001C, strain vps1, stronger effect = lower value 0.0792 | S. cerevisiae deletion strains, locus YLR039C, strain RIC1, stronger effect = lower value 0.247 | S. cerevisiae deletion strains, locus YLR058C, strain SHM2, stronger effect = lower value 0.703 | S. cerevisiae deletion strains, locus YLR262C, strain YPT6, stronger effect = lower value 0.151 | S. cerevisiae deletion strains, locus YLR268W, strain sec22, stronger effect = lower value 0.605 | S. cerevisiae deletion strains, locus YLR320W, strain mms22, stronger effect = lower value 0.862 | S. cerevisiae deletion strains, locus YLR330W, strain CHS5, stronger effect = lower value 0.381 | S. cerevisiae deletion strains, locus YLR342W, strain FKS1 (second series), stronger effect = lower value 0.167 | S. cerevisiae deletion strains, locus YLR371W, strain rom2, stronger effect = lower value 0.266 | S. cerevisiae deletion strains, locus YLR418C, strain cdc73, stronger effect = lower value 0.423 | S. cerevisiae deletion strains, locus YML016C, strain PPZ1, stronger effect = lower value 0.363 | S. cerevisiae deletion strains, locus YML032C, strain rad52, stronger effect = lower value 0.877 | S. cerevisiae deletion strains, locus YMR058W, strain fet3, stronger effect = lower value 0.853 | S. cerevisiae deletion strains, locus YMR223W, strain ubp8, stronger effect = lower value 0.454 | S. cerevisiae deletion strains, locus YMR231W, strain pep5, stronger effect = lower value 0.0752 | S. cerevisiae deletion strains, locus YMR263W, strain SAP30, stronger effect = lower value 0.843 | S. cerevisiae deletion strains, locus YMR307W, strain GAS1, stronger effect = lower value 0.174 | S. cerevisiae deletion strains, locus YNL067W, strain RPL9B, stronger effect = lower value 0.793 | S. cerevisiae deletion strains, locus YNL233W, strain BNI4, stronger effect = lower value 0.245 | S. cerevisiae deletion strains, locus YNL307C, strain MCK1, stronger effect = lower value 0.267 | S. cerevisiae deletion strains, locus YNR052C, strain pop2, stronger effect = lower value 0.14 | S. cerevisiae deletion strains, locus YOL006C, strain TOP1, stronger effect = lower value 0.115 | S. cerevisiae deletion strains, locus YOR061W, strain CKA2, stronger effect = lower value 0.114 | S. cerevisiae deletion strains, locus YOR069W, strain VPS5, stronger effect = lower value 0.906 | S. cerevisiae deletion strains, locus YOR106W, strain vam3, stronger effect = lower value 0.458 | S. cerevisiae deletion strains, locus YOR136W, strain idh2, stronger effect = lower value 0.77 | S. cerevisiae deletion strains, locus YOR184W, strain ser1, stronger effect = lower value 0.608 | S. cerevisiae deletion strains, locus YOR270C, strain vph1, stronger effect = lower value 0.452 | S. cerevisiae deletion strains, locus YPL051W, strain arl3, stronger effect = lower value 0.886 | S. cerevisiae deletion strains, locus YPL055C, strain LGE1, stronger effect = lower value 0.4 | S. cerevisiae deletion strains, locus YPR163C, strain tif3, stronger effect = lower value 0.0807 | S. cerevisiae deletion strains, locus YPR167C, strain met16, stronger effect = lower value 0.844 | S. cerevisiae deletion strains, strain wtn01, stronger effect = lower value 0.317 | S. cerevisiae strains, strain wild type, stronger effect = lower value 0.314
inactive: S. cerevisiae deletion strains, locus YJR066W, strain TOR1, stronger effect = lower value 0.973 | S. cerevisiae deletion strains, locus YKL009W, strain mrt4, stronger effect = lower value 1 | S. cerevisiae deletion strains, locus YKL068W, stronger effect = lower value 1.01 | S. cerevisiae deletion strains, locus YKL085W, strain MDH1 (second series), stronger effect = lower value 0.996 | S. cerevisiae deletion strains, locus YKL085W, strain MDH1, stronger effect = lower value 0.996 | S. cerevisiae deletion strains, locus YKL160W, strain elf1, stronger effect = lower value 0.952 | S. cerevisiae deletion strains, locus YKR026C, strain gcn3, stronger effect = lower value 0.988 | S. cerevisiae deletion strains, locus YKR091W, strain srl3, stronger effect = lower value 0.989 | S. cerevisiae deletion strains, locus YLL001W, strain dnm1, stronger effect = lower value 0.992 | S. cerevisiae deletion strains, locus YLL026W, stronger effect = lower value 0.985 | S. cerevisiae deletion strains, locus YLL041C, strain sdh2, stronger effect = lower value 0.967 | S. cerevisiae deletion strains, locus YLR027C, strain aat2, stronger effect = lower value 0.977 | S. cerevisiae deletion strains, locus YLR102C, strain apc9, stronger effect = lower value 1.01 | S. cerevisiae deletion strains, locus YLR113W, strain HOG1, stronger effect = lower value 1.02 | S. cerevisiae deletion strains, locus YLR221C, strain rsa3, stronger effect = lower value 0.98 | S. cerevisiae deletion strains, locus YLR258W, strain gsy2, stronger effect = lower value 0.99 | S. cerevisiae deletion strains, locus YLR262C, strain YPT6 (second series), stronger effect = lower value 1.08 | S. cerevisiae deletion strains, locus YLR342W, strain FKS1, stronger effect = lower value 0.981 | S. cerevisiae deletion strains, locus YLR357W, strain rsc2, stronger effect = lower value 0.963 | S. cerevisiae deletion strains, locus YLR370C, strain arc18, stronger effect = lower value 0.981 | S. cerevisiae deletion strains, locus YLR384C, strain iki3, stronger effect = lower value 0.972 | S. cerevisiae deletion strains, locus YML120C, strain ndi1, stronger effect = lower value 0.973 | S. cerevisiae deletion strains, locus YML124C, strain tub3, stronger effect = lower value 0.954 | S. cerevisiae deletion strains, locus YMR078C, strain ctf18, stronger effect = lower value 1.02 | S. cerevisiae deletion strains, locus YMR125W, strain sto1, stronger effect = lower value 0.897 | S. cerevisiae deletion strains, locus YMR129W, stronger effect = lower value 0.972 | S. cerevisiae deletion strains, locus YMR205C, strain PFK2, stronger effect = lower value 0.93 | S. cerevisiae deletion strains, locus YNL071W, strain lat1, stronger effect = lower value 0.975 | S. cerevisiae deletion strains, locus YNL183C, strain NPR1, stronger effect = lower value 0.976 | S. cerevisiae deletion strains, locus YNL209W, strain ssb2, stronger effect = lower value 0.974 | S. cerevisiae deletion strains, locus YNL248C, strain rpa49, stronger effect = lower value 0.926 | S. cerevisiae deletion strains, locus YNL250W, strain rad50, stronger effect = lower value 1.01 | S. cerevisiae deletion strains, locus YNL271C, strain bni1, stronger effect = lower value 1.01 | S. cerevisiae deletion strains, locus YNL298W, strain CLA4, stronger effect = lower value 1.01 | S. cerevisiae deletion strains, locus YNL322C, strain KRE1 (second series), stronger effect = lower value 0.975 | S. cerevisiae deletion strains, locus YNR049C, strain mso1, stronger effect = lower value 0.99 | S. cerevisiae deletion strains, locus YOL147C, strain pex11, stronger effect = lower value 0.941 | S. cerevisiae deletion strains, locus YOR001W, strain rrp6, stronger effect = lower value 0.893 | S. cerevisiae deletion strains, locus YOR070C, strain gyp1, stronger effect = lower value 0.979 | S. cerevisiae deletion strains, locus YOR080W, strain dia2, stronger effect = lower value 0.988 | S. cerevisiae deletion strains, locus YOR083W, strain WHI5, stronger effect = lower value 0.94 | S. cerevisiae deletion strains, locus YOR144C, strain elg1, stronger effect = lower value 1.02 | S. cerevisiae deletion strains, locus YOR231W, strain MKK1, stronger effect = lower value 1.02 | S. cerevisiae deletion strains, locus YOR265W, strain rbl2, stronger effect = lower value 0.979 | S. cerevisiae deletion strains, locus YOR290C, strain snf2, stronger effect = lower value 0.869 | S. cerevisiae deletion strains, locus YOR316C, strain cot1, stronger effect = lower value 0.97 | S. cerevisiae deletion strains, locus YPL078C, strain atp4, stronger effect = lower value 0.973 | S. cerevisiae deletion strains, locus YPL106C, strain sse1, stronger effect = lower value 0.984 | S. cerevisiae deletion strains, locus YPL240C, strain hsp82, stronger effect = lower value 0.98 | S. cerevisiae deletion strains, locus YPL241C, strain CIN2, stronger effect = lower value 0.93 | S. cerevisiae deletion strains, locus YPL256C, strain CLN2, stronger effect = lower value 1.02 | S. cerevisiae deletion strains, locus YPR119W, strain clb2, stronger effect = lower value 0.935 | S. cerevisiae deletion strains, locus YPR141C, strain kar3, stronger effect = lower value 1.03
